# Sampled rows, rich in hits. Any-hit rate of the full collection: about 11%.
# ALDH1A1 inh: inhibitors of human aldehyde dehydrogenase 1A1. AID 1030. Potency, µM (doses to about 75.3 µM), actives largely listed as inhibitors. 220,000 compounds, 7.3% hits. Purified ALDH1A1, NADH fluorescence, propionaldehyde substrate
# Target sequence (P00352 whole entry, looked up): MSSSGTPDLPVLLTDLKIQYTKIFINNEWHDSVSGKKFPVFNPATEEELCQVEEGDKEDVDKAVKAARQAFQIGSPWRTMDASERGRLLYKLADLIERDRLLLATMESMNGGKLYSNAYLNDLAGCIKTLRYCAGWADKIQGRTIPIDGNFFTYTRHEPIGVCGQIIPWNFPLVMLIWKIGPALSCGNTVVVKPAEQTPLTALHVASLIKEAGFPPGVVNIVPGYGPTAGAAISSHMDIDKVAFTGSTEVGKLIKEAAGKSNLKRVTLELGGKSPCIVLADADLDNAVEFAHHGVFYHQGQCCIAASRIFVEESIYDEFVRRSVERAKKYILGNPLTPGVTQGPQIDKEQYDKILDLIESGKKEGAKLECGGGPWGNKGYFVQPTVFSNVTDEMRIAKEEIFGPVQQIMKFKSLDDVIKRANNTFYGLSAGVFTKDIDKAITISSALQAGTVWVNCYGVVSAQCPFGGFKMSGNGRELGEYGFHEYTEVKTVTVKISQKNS
# IMPase inh: membrane-permeable compound that blocks inositol monophosphatase | CHO-M1 cells, IP1 accumulation, HTRF TR-FRET ratio | inhibition (IP1 accumulation), % at 46.1 µM | 120,000 tested, under 10 active; active = well fitted curve in the direction sought with a large enough effect in the signal ratio, not every such curve was filed as active; inconclusive = small, poorly fitted or top-dose-only effect, or a change in a side signal; inactive = no such curve, though single readings can be large or run the other way; the % refers to the signal ratio;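 also: cells stimulated with carbachol in lithium chloride buffer; higher means more IMPase inhibition seen as more IP1 and lower FRET ratio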
# Target sequence (P97697 whole entry, looked up): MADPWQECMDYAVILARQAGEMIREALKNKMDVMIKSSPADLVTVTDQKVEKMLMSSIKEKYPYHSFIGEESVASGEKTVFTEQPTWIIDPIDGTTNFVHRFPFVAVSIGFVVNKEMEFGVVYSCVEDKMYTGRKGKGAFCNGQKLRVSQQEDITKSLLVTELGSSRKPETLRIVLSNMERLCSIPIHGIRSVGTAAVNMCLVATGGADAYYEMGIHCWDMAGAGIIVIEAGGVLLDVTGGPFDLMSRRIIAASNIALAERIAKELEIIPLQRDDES
#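 In this qHTS, compounds (final up to 46 uM) act on CHO-M1 cells that are then activated through the M1 receptor with carbachol, in pH 7.4 buffer containing 50 mM LiCl, for 30 min. IP1 accumulation is quantified by the IP-One immunoassay.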
# NPSR antagonist: antagonists of human neuropeptide S receptor cAMP signaling | 220,000 compounds, 1% hits | CHO-NPSR cells, cAMP TR-FRET, antagonist mode | Potency, µM (highest dose often 38.3 µM), hits mostly inhibitors; active = well fitted curve in the direction sought with a large enough effect; inconclusive = small, poorly fitted or top-dose-only effect, or another doubt; inactive = no such curve, though single readings can be large; an effect the other way counts as inactive or inconclusive; also: nearly all actives have a fitted effect of over 50% in size
# HPGD inh: HPGD (human) dehydrogenase inhibition. 150,000 compounds, 4.3% hits. Potency, µM, actives largely listed as inhibitors. AID 894. purified HPGD, NADH fluorescence kinetic, PGE2 substrate. P15428
#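 20 nM HPGD preincubated 15 min at room temperature with compound in 50 mM Tris-HCl pH 8, 0.01% Tween 20. Started with 1 mM NAD+ and 30 uM prostaglandin E2; NADH fluorescence (360/450 nm) read 5 times over 30-s intervals, last minus first.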
# PNC inhibitor: perinucleolar compartment assembly inhibition; PC3M PTB-GFP, PNC prevalence imaging, 16 h; active compounds read low; activity change (PNC), negative = inhibition, % at 10 µM; 140,000 compounds, 3.1% hits; AID 2417;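 active = readout at or below -70, meaning at least 70% loss of cells showing the perinucleolar compartment, a nuclear body marking cancer cells; inconclusive = readout between -30 and a set limit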
#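 Read-out is percentage of cells bearing a perinucleolar compartment, from automated 20x imaging of fixed, Hoechst-stained PC3M PTB-GFP cells. Cells were seeded 4 h, then exposed 16 h to compound (23 nl of library stock) in duplicate plates.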
# IMPase Li inh: IMPase inhibition in cells with lithium potentiation | CHO-M1 cells, IP1 TR-FRET (IP-One), carbachol + lithium | AID 1457 | 210,000 compounds, 0.35% hits | Potency, µM (highest dose often 59.4 µM), most hits filed as inhibitors; active = well fitted curve in the direction sought with a large enough effect; inconclusive = small, poorly fitted or top-dose-only effect, or another doubt; inactive = no such curve, though single readings can be large; an effect the other way counts as inactive or inconclusive;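 also: IP1 builds up when IMPase is blocked and the TR-FRET signal falls; nearly all actives have a fitted effect of over 50% in size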
#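 CHO-M1, 2000 cells/well, 16–30 h culture; cpd + low Li+, 30 min 37C; lysis with d2-IP1/Eu-anti-IP1 Ab, 10 min RT; TR-FRET 665/620 ratio and 620 channel; AC50 via Hill.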
# Hits are given with their value; - = inactive; ? = inconclusive; . = not tested or not shown; ! = repeats disagree; [ ] = another dose, or the depositor's remark. Unless noted, calls follow the shape of the dose curve; as a rule, active = well fitted inhibition curve with a large enough effect (not every such curve was filed as active); inconclusive = small, poorly fitted or top-dose-only effect, or another doubt; inactive = no such curve, though single readings can be large or run the other way.
SMILES,ALDH1A1 inh,IMPase inh,NPSR antagonist,HPGD inh,PNC inhibitor,IMPase Li inh
Cc1cccc(/N=C/c2nc(-c3ccccc3Br)oc2O)n1,3.5µM,.,-,.,.,-
O=C(Nc1ccc(-n2nncc2-c2ccco2)cc1)c1cc2ccccc2oc1=O,-,-,-,-,-,-
Cc1ccc(NC(=O)c2ccccc2)cc1,-,-,-,-,-,-
O=C(CCc1ccccc1)n1nc(-c2ccco2)nc1SCc1ccccc1,-,-,-,8.91µM,?,-
O=C(COC(=O)/C=C/c1cccs1)Nc1cccc(S(=O)(=O)N2CCOCC2)c1,-,.,-,.,.,-
O=C(NCCN1CCOCC1)c1ccc2c(c1)N(Cc1cccc(F)c1)C(=O)c1ccccc1S2,28.2µM,.,-,.,.,-
Cc1nc2cc(C(=O)N3CCc4ccccc43)ccc2n1-c1ccc(F)c(F)c1,?,.,-,14µM,-,-
C=CCNc1nc(NCCN2CCOCC2)nc(OC)n1,-,-,-[7.67 µM],-,-,-
O=C(CCN1CCc2ccccc2C(c2ccccc2)C1)c1ccc2c(c1)OCCO2 (stereo not drawn),0.141µM,-,?,-,-,-
COc1ccc(CCNc2oc(-c3ccco3)nc2C#N)cc1,?,-,-,?,-100.0,-
CCN(CC(=O)NCc1ccc(F)cc1)CC(=O)Nc1ccc(S(=O)(=O)N2CCCC2)cc1,11.2µM,.,-,.,.,-
O=C1CN(C(=S)Nc2ccc(OC(F)F)cc2)CCN1,-,.,-,.,.,-
CC(OC(=O)c1nsc(Cl)c1Cl)C(=O)NCc1ccco1 (stereo not drawn),-,-,-,-,-,-
COc1ccccc1OCC(=O)Nc1cccc(-c2nc3ccccc3o2)c1,-,-,-,-,?,-
CC(C)=CCc1c(O)cc2oc3c(CC=C(C)C)c(O)c(O)c(CC=C(C)C)c3c(=O)c2c1O,.,.,-,.,.,.
COC(=O)C1C2C=CC3(CN(CCc4ccccc4)C(=O)C13)O2 (stereo not drawn),-,-,-,-,-,-
C=CCNC(=O)CCCOc1ccc(C)cc1,-,-,-,7.1µM,-,-
CCCCOC(=O)Nc1ccc(OC)cc1S(=O)(=O)N1CCOCC1,-,-,-,-,-,-
O=C(Nc1ccc(-c2cn3ccsc3n2)cc1)C1COc2ccccc2O1 (stereo not drawn),-,-,?,-,-94,-
O=C(ON=C1CCN(S(=O)(=O)c2ccccc2)CC1)c1cccc(Cl)c1,-,-,-,-,-100.0,-
Nc1n[nH]c(N)c1N=Nc1ccc(Cl)cc1Cl,-,.,-,-,-,-
CC(=O)N/C(=C\c1ccccc1)C(=O)N1CCOCC1,-,.,-,.,.,-
CCOC(=O)NC(=O)c1cn(Nc2ncc(C(F)(F)F)cc2Cl)c(=O)[nH]c1=O,-,.,-,.,.,.
CCOC(=O)c1cc2occc2n1CC(=O)NCCOC,-,-,-,-,-,-
CCOc1ccc(CC(=O)Nc2sc(Cc3ccccc3)c(C)c2C(N)=O)cc1OCC,?,-,-,-,-,-
SMILES,ALDH1A1 inh,IMPase inh,NPSR antagonist,HPGD inh,PNC inhibitor,IMPase Li inh
O=c1cc(COc2ccc(Cl)c(Cl)c2)nc2sccn12,-,.,-,.,.,.
S=C(NCCc1ccccc1)Nc1ccccn1,3.2µM,.,-,-,-,-
COc1ccc(C2=NN(CN3C(=O)C(=O)c4ccccc43)C(c3ccc(C)cc3)C2)cc1 (stereo not drawn),0.56µM,-,?,-,-,-
Cc1ccc2cc(CN(C(=O)c3ccco3)c3ccccc3C)c(=O)[nH]c2c1,4.5µM,-,-[7.67 µM],-,-,-
Cc1ccc(S(=O)(=O)Nc2nc3ccccc3nc2NCC2CCCO2)cc1C (stereo not drawn),.,.,-,.,.,.
C=CCn1c(O)c(N=NC(=O)C(O)c2ccccc2)c2ccccc21 (stereo not drawn),.,.,-,.,.,.
C=CCN(CC(=O)O)S(=O)(=O)c1ccccc1C(F)(F)F,-,.,-,.,.,-
CC1(C)Oc2ccc(NC(=O)C3COc4ccccc4O3)cc2O1 (stereo not drawn),0.035µM,-,-[7.67 µM],20µM,-,-
CCCCN(C(=O)NC(=O)Nc1cc(C)ccc1C)S(C)(=O)=O,-,-,-,-,?,-
CC(C)OC(=O)CN1C(=O)S/C(=C/c2ccc(N3CCCCC3)o2)C1=O,7.1µM,-,?,-,-,-
CCN(CC)S(=O)(=O)c1ccc2oc(Nc3ccc4c(c3)OCCO4)nc2c1,-,-,-,-,-,-
O=C(NCCCN1CCOCC1)C1(c2ccccc2)CCCC1,-,-,-,-,?,-
CN1CCN(C(=O)c2ccc3ccccc3c2)CC1,-,-,-,15.8µM,-,-
CCOc1ccc(C(C)=O)cc1CSc1nc(C)cc(C)n1,4µM,.,-,.,.,-
Cc1[nH]c(=S)sc1Cc1ccc(Cl)c(Cl)c1,25µM,.,-,16µM,-,-
CCN(CC)C(=O)Oc1ccnc2cc(Cl)ccc12,-,.,-,.,.,-
O=[N+]([O-])c1ccc(Sc2nnnn2-c2ccccc2)c(Cl)c1,3.55µM,-,-,-,-,-
CCc1ccc(NC(=O)CCS(=O)(=O)c2cccc3nsnc23)cc1,-,-,-,-,-,-
C=C(C)Cn1c(SCC)nc2ccccc2c1=O,-,-,-,-,-,-
O=S(=O)(c1ccc(NC(=S)Nc2ccc3c(c2)OCO3)cc1)N1CCOCC1,22µM,.,-,?,-,-
S=C1NC(c2ccccc2)=CC(c2ccccc2)N1 (stereo not drawn),0.89µM,.,-,.,.,-
O=C(CCc1ccccc1)NNC(=O)c1ccc(F)cc1,?,.,-,.,.,-
Cc1cccnc1Nc1nc(-c2ccccn2)cs1,-,-,0.794µM,-,-,-
Cc1noc(C)c1COC(=O)CCCc1c[nH]c2ccccc12,14µM,-,-,?,-,-
COc1ccccc1-n1c(CNc2c(C)cccc2C)nnc1SCC(=O)N1CCOCC1,-,-,-,-,-,-
SMILES,ALDH1A1 inh,IMPase inh,NPSR antagonist,HPGD inh,PNC inhibitor,IMPase Li inh
COc1ccc(CCNC(=O)c2cc(=O)[nH]c3ccc(Br)cc23)cc1OC,-,?,-,-,-113,-
O=C(CCN1CCN(c2ccc(F)cc2)CC1)Nc1ccc(F)cc1,-,?,-,-,-,-
CS(=O)(=O)c1ccc2nc(NC(=O)c3ccc(=O)[nH]c3)sc2c1,.,.,-,.,.,.
O=C(Cn1cnc2c(nnn2Cc2ccc(Cl)cc2)c1=O)NCc1ccco1,?,-,-,15.8µM,-,-
O=[N+]([O-])c1ccc(OCc2cnc(Cl)s2)cc1,-,.,-,.,.,-
CC1CC(C)CN(S(=O)(=O)c2ccc(NC(=O)C3COc4ccccc4O3)cc2)C1 (stereo not drawn),-,-,-,-,-122,-
CCCOC(=O)c1ccc(NC(=O)C2C3C=CC(O3)C2C(=O)O)cc1 (stereo not drawn),1.8µM,-,-,?,-,-
O=C1CC(NC23CC4CC(CC(C4)C2)C3)C(=O)N1c1ccc2c(c1)OCO2 (stereo not drawn),11µM,-,-,-,-,-

# High-throughput results (PubChem BioAssay)
